In PubChem BioAssay (Tox21):
Results filed as inconclusive are left out. Unmarked numbers belong to inactive results. Calls follow the shape of the dose curve; as a rule, active = well fitted cell-killing curve with a large enough effect in the repeat runs; inconclusive = weak or mixed curves, or effect the other way; inactive = no such curve, though single readings can be large or run the other way.
% is scaled to controls: 0 for no effect and ±100 for the full control effect.

Assay: qHTS assay to identify small molecule agonists of the farnesoid-X-receptor (FXR) signaling pathway - cell viability counter screen (AID 743218); also: nearly all actives have a fitted effect of over 45% in size
Conditions: FXR-bla HEK293T viability, CellTiter-Glo luminescence, 16 h; series mostly up to 62.6 µM; viability change, negative = cytotoxic: at the top concentration
Excerpt: U.S. Tox21 Program National Center for Advancing Translational Sciences [NCATS] NIH Chemical Genomics Center [NCGC] U.S. Environmental Protection Agency [EPA] National Institutes of Environmental Health Sciences [NIEHS] National Toxicology Program [NTP] U.S. Food and Drug Administration [FDA] Tox21 Assay Overview: The farnesoid-X-receptor (FXR), a nuclear hormone receptor, is highly expressed in liver, intestine, kidney and adrenal cortex. Natural ligands of FXR are the bile acids (Cholic acid, Chenodeoxy cholic acid etc). FXR is an important regulator of diverse metabolic pathways, including the bile acid homeostasis, lipid and glucose metabolisms. FXR regulates the expression of target genes by binding either as a monomer or as a heterodimer with the retinoid X receptor (RXR). Numerous studies have reported that FXR exerts protective function during cholestasis, diabetes, liver regeneration, and cancer. To identify compounds that activate FXR signaling, GeneBLAzer FXR-UAS-bla HEK 293T cell line (Invitrogen, Carlsbad, CA) containing a beta-lactamase reporter gene under the control of a UAS response element was used to screen the Tox21 10K compound library. The cytotoxicity of the Tox21 compound library against the FXR-bla cell line was tested in parallel by measuring the cell viability using CellTiter-Glo assay in the same wells.
Tox21 Assay Protocol Summary: FXR-bla cells were dispensed at 5000 cells/5uL/well in 1536-well black wall/clear bottom plates using a Multidrop Combi (Thermo Fisher Scientific, Waltham, MA) dispenser. After the assay plates were incubated at 37 C and 5% CO2 for 5 h, 23 nL of compounds dissolved in DMSO, positive controls or DMSO only was transferred to the assay plate by a Pintool station (Kalypsys, San Diego, CA). The assay plates were incubated at 37C for 16 h. After 1 uL of LiveBLAzerTM B/G FRET substrate was added using a Bioraptr Flying Reagent Dispenser (FRD) workstation (Beckman Coulter, Indianapolis, IN), the plates were incubated at room temperature for 2 h, and fluorescence intensity was measured by an Envision plate reader (PerkinElmer, Shelton, CT). For cell viability readout that measures cytotoxicity, 4uL/well of CellTiter-Glo reagent was added into the assay plates using a Bioraptr FRD. After 30 min incubation at room temperature, the luminescence intensity in the plates was measured using a ViewLux plate reader (PerkinElmer).
With `COP(=S)(OC)Oc1ccc(S(N)(=O)=O)cc1` the “viability change, negative = cytotoxic” value was 12.1%. For `CCOC(=O)C(c1c(O)c2ccccc2oc1=O)c1c(O)c2ccccc2oc1=O`, the “viability change, negative = cytotoxic” value was -16.3%. With `CCCCOC(=O)c1ccccc1C(=O)O` the “viability change, negative = cytotoxic” value was -16.4%. In the case of `[As]#[In]`, the “viability change, negative = cytotoxic” value is reported as 1.48%. In the case of `CCCCOP(=O)(O)OCCCC`, the “viability change, negative = cytotoxic” value is reported as -0.401%. With `O=C(O)c1ccc2[nH]cc(CCCCN3CC=C(c4ccccc4)CC3)c2c1` the “viability change, negative = cytotoxic” value was -5.25%. With `CCN(CC)C(=O)[C@@H]1C=C2c3cccc4[nH]cc(c34)C[C@H]2N(C)C1` the “viability change, negative = cytotoxic” value was -26.6% [at 232 µM]. In the case of `c1ccc(N2CCNCC2)cc1`, the “viability change, negative = cytotoxic” value is reported as 8.97%. With `CNC(=O)O/N=C(\C)SC` the “viability change, negative = cytotoxic” value was 41.7%. For `CC(C)CC(N(C)C)C1(c2ccc(Cl)cc2)CCC1` (stereo not given), the “viability change, negative = cytotoxic” value was -3.26%. With `CN1CCC(O)(c2ccc(F)cc2)C(C(=O)c2ccc(F)cc2)C1` (stereo not given) the “viability change, negative = cytotoxic” value was -28.9%. For `NC1=NC(=O)C(c2ccccc2)O1` (stereo not given), the “viability change, negative = cytotoxic” value was 21.4%. For `CCOC(=O)/C=C(C)/C=C/C[C@@H](C)CCCC(C)C`, the “viability change, negative = cytotoxic” value was -7.81%. For `OC(Cn1cncn1)(c1ccc(F)cc1)c1ccccc1F` (stereo not given), the “viability change, negative = cytotoxic” value was -1.01%. For `O=S(=O)(O)C(F)(F)C(F)(F)C(F)(F)C(F)(F)C(F)(F)C(F)(F)F`, the “viability change, negative = cytotoxic” value was -15.3%. For `COC(=O)c1ccccc1S(=O)(=O)NC(=O)N(C)c1nc(C)nc(OC)n1`, the “viability change, negative = cytotoxic” value was 16.7% [at 81.1 µM]. For `CN1C[C@@H](NS(=O)(=O)N(C)C)C[C@@H]2c3cccc4c3c(cn4C)C[C@H]21`, the “viability change, negative = cytotoxic” value was -25.8%. With `OCCBr` the “viability change, negative = cytotoxic” value was 1.8%. In the case of `O=c1oc2ccccc2c(O)c1C1CCCc2ccccc21` (stereo not given), the “viability change, negative = cytotoxic” value is reported as -8.78%. For `CCC#N`, the “viability change, negative = cytotoxic” value was -2.65% [at 81.1 µM]. With `CCN(CC)CCOC(=O)C(C)(c1ccccc1)c1ccccc1` the “viability change, negative = cytotoxic” value was -4.18%. For `C[C@]12CC[C@H]3[C@@H](CCC4=CC(=O)CC[C@@]43C)[C@@H]1CC[C@@H]2C(=O)O`, the “viability change, negative = cytotoxic” value was -3.19%. In the case of `CCN(CC)C(C)C(=O)c1ccccc1` (stereo not given), the “viability change, negative = cytotoxic” value is reported as 47.6%. For `O=C1OC(=O)C2C1C1(Cl)C(Cl)=C(Cl)C2(Cl)C1(Cl)Cl` (stereo not given), the “viability change, negative = cytotoxic” value was -2.95% [at 81.1 µM]. With `O=C1CN2CCOC2(c2ccccc2Cl)c2cc(Cl)ccc2N1` (stereo not given) the “viability change, negative = cytotoxic” value was 5.06%. For `Nc1n[nH]c(N)n1`, the “viability change, negative = cytotoxic” value was -7.69% [at 81.1 µM]. With `COC(=O)C(c1ccccc1)C1CCCCN1` (stereo not given) the “viability change, negative = cytotoxic” value was -1.01%. With `CSc1nc(N=[N+]=[N-])nc(NC(C)C)n1` the “viability change, negative = cytotoxic” value was 21.2%. With `COc1ccc2c(c1OC)CN1CCc3cc4c(cc3C1C2)OCO4` (stereo not given) the “viability change, negative = cytotoxic” value was 3.19%. With `CC1CCC(=O)O1` (stereo not given) the “viability change, negative = cytotoxic” value was 9.69%. In the case of `CC1(C(=O)Nc2ccc(O)c(Cl)c2Cl)CCCCC1`, the “viability change, negative = cytotoxic” value is reported as 40%. For `CNC(=O)Oc1ccc(N(C)C)c(C)c1`, the “viability change, negative = cytotoxic” value was -11.7%. With `O=P(O)(Oc1ccccc1)Oc1ccccc1` the “viability change, negative = cytotoxic” value was 10.5%. For `O=C1OC(CCN2CCCCC2)OC1(c1ccccc1)c1ccccc1` (stereo not given), the “viability change, negative = cytotoxic” value was 5.09%. In the case of `CCCSP(=S)(OCC)Oc1ccc(Cl)cc1Cl` (stereo not given), the “viability change, negative = cytotoxic” value is reported as -14.8%. In the case of `CCOP(=S)(OCC)Oc1nc(Cl)n(C(C)C)n1`, the “viability change, negative = cytotoxic” value is reported as 5.99%. In the case of `CCCCCCI`, the “viability change, negative = cytotoxic” value is reported as 3.56%. For `O=NN1CCCCC1`, the “viability change, negative = cytotoxic” value was -3.12%. In the case of `CCC(C)n1c(=O)[nH]c(C)c(Br)c1=O` (stereo not given), the “viability change, negative = cytotoxic” value is reported as 13.2%. With `BrCCCCCCBr` the “viability change, negative = cytotoxic” value was 21%.
